The nature of experiment [1]: resazurin metabolic signal in HepG2 cells – cell-based, resazurin fluorescence, 24 h, PK04 Diversity Set, profiling panel (AID 1172). The note with it: HepG2 viability, higher = more signal.
A short description of experiment [2]: budding yeast growth changes without added modifier – OD600, strain BY4716, 24 h, basal condition, primary screen (AID 1173). The note with it: S. cerevisiae BY4716 growth, OD600, 24 h; higher = more signal, called active from +8 up or from −8 down.
Experiment [3] is described as follows: viability profiling in MM1S myeloma cells – cell-based, resazurin fluorescence, basal, 24 h, PK04 Diversity Set, profiling panel (AID 1174).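 Also: MM1S multiple myeloma cell line.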 The note with it: higher = more signal, called active from +8 up or from −8 down.
Experiment [4] has as its target Dihydroorotate dehydrogenase (quinone), mitochondrial (Plasmodium falciparum (isolate 3D7)) (UniProt Q08210). The experiment in a line: inhibition of P. falciparum DHODH – biochemical, C-terminal His tag, absorbance 600 nm, primary screen (AID 1175).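 Also: recombinant parasite enzyme with a five histidine tag at its C terminus.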 The note with it: PfDHODH enzyme, DCIP absorbance 600 nm; higher = more signal, called active from +8 up or from −8 down.

A short description of experiment [5]: inhibition of PAO1 biofilm formation – strain PAO1, LB-PBS medium, absorbance 600 nm, primary screen (AID 1176). The note with it: P. aeruginosa PAO1 growth/biofilm, A600, 12 h; higher = more signal.
Experiment [6] can be described thus: growth modulation of vineyard yeast isolate – strain RM11-1a, OD600, basal, 24 h, primary screen (AID 1177).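 Also: cultures grown under basal conditions with no added stressor.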 The settings on record: S. cerevisiae RM11-1a growth, OD600, 24 h; higher = more signal, called active from +8 up or from −8 down.
Experiment [7] can be described thus: growth of efflux-deficient E. coli DRC39 – strain DRC39, OD650, 24 h, E. coli filamentation inducers, primary screen (AID 1178).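 Also: growth measured as culture turbidity by optical density at 650 nm.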 The note with it: E. coli DRC39 acrAB, higher = more signal, called active from +8 up or from −8 down.
Experiment [8] can be described thus: growth of efflux-deficient E. coli DRC39 – strain DRC39, OD650, 48 h, E. coli filamentation inducers, primary screen (AID 1179).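 Also: screen aims at cell division blockers that make cells filament.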 The settings on record: E. coli DRC39 delta-acrAB growth, higher = more signal, called active from +8 up or from −8 down.
Experiment [9] is described as follows: viability profiling in RPMI8226 myeloma cells – cell-based, resazurin fluorescence, basal, 24 h, PK04 Diversity Set, profiling panel (AID 1180).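 Also: RPMI8826 multiple myeloma cell line at 5000 cells per well.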 The note with it: higher = more signal.
Experiment [10] addresses E3 ubiquitin-protein ligase XIAP (Homo sapiens) (UniProt P98170). The experiment in a line: small molecules binding XIAP protein – biophysical, small-molecule microarray, fluorescence 635 nm, primary screen (AID 1181).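 Also: score merges 667 nm emission and signal to noise over triplicate slides.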 The note with it: higher = more signal.
Experiment [11] relates to XIP peptide (Xip251-270) binding. The experiment in a line: XIP fragment 251-270 binding compounds – biochemical, small-molecule microarray, fluorescence 635/667 nm, 0.1 µg/mL protein, primary screen (AID 1182). The note with it: fluorescent protein binding, 635 nm, higher = more signal, called active from +8 up or from −8 down.
The next experiment relates to XIP peptide (Xip251-270). Kind of experiment: compounds binding XIP fragment 251-270 – biochemical, small-molecule microarray, fluorescence 635/667 nm, 0.5 µg/mL protein, primary screen (AID 1183). The note with it: fluorescence 635 nm, higher = more signal.
A short description of experiment [12]: blood-stage malaria parasite viability loss – strain 3D7, DAPI fluorescence, 100 nL, primary screen (AID 1184).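 Also: parasites grown inside human red blood cells in medium with human serum.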 The settings on record: P. falciparum 3D7 growth, 3 d, higher = more signal.
For experiment [13], the target named is Homeobox protein Hox-A13 (Mus musculus) (UniProt Q62424). Kind of experiment: disruptors of Hoxa13 oligonucleotide interaction – biochemical, fluorescence polarization, labeled oligonucleotide, primary screen (AID 1185). The note with it: Hoxa13:DNA binding, 15 min, higher = more signal, called active from +8 up or from −8 down.
Chain of Homeobox protein Hox-A13 (Mus musculus) (Q62424 whole entry, looked up): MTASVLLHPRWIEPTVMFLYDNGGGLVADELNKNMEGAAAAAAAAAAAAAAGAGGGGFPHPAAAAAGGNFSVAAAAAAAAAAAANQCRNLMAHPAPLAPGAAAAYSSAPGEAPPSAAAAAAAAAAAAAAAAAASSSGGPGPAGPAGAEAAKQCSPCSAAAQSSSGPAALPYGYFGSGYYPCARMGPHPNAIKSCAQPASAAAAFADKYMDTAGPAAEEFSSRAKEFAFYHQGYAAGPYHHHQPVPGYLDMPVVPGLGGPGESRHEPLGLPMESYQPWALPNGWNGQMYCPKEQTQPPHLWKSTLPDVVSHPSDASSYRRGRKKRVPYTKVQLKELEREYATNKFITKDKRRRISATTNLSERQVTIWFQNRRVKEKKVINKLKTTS
Experiment [14] is described as follows: blockers of DNA damage checkpoint Chk1 activation – imaging, HeLa, hydroxyurea, phospho-Chk1 antibody, percent positive cells, primary screen (AID 1186). The settings on record: hydroxyurea-induced phospho-Chk1 immunofluorescence imaging, higher = more signal.
Experiment [15] can be described thus: blockers of DNA damage checkpoint Chk1 activation – imaging, HeLa, hydroxyurea, phospho-Chk1 nuclear intensity, primary screen (AID 1187). The note with it: hydroxyurea-induced phospho-Chk1 immunofluorescence imaging, higher = more signal.

SMILES strings stand for the structures. The source made the active and inactive calls. Unless noted, no rule for the calls is given here.

Chain of E3 ubiquitin-protein ligase XIAP (Homo sapiens) (P98170 whole entry, looked up, the tested form may be a part): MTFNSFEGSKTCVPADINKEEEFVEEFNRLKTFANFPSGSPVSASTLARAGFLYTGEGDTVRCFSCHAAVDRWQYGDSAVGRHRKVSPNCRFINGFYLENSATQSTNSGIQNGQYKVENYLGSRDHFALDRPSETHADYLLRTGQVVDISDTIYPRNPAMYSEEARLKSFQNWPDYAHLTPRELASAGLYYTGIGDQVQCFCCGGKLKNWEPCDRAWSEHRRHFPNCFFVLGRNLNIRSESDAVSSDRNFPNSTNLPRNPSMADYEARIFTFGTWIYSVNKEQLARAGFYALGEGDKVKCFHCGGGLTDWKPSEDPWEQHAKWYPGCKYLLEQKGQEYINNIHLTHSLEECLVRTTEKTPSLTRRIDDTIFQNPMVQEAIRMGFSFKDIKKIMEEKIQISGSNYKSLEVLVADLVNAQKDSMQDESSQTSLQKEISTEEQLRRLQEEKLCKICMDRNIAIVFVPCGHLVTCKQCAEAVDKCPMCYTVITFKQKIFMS
Chain of Dihydroorotate dehydrogenase (quinone), mitochondrial (Plasmodium falciparum (isolate 3D7)) (Q08210 whole entry, looked up): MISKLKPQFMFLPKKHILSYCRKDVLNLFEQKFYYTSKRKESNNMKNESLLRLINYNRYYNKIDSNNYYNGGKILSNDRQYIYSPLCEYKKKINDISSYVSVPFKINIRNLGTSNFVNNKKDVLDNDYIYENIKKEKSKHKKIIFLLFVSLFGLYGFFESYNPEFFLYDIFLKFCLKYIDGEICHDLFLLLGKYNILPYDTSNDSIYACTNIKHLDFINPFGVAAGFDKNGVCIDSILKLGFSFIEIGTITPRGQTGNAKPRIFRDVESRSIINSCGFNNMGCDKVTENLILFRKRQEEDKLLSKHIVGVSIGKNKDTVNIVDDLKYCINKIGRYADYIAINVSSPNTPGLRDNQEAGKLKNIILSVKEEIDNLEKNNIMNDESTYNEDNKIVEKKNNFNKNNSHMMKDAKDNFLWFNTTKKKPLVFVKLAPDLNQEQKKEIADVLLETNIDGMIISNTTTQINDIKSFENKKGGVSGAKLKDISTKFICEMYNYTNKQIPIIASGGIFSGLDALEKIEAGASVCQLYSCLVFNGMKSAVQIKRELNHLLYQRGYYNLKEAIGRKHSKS

On to `CCOC(=O)C1=C[C@@H](C(C)(C)C)N(S(=O)(=O)c2ccc(C)cc2)[C@H]1c1ccccc1`, for which the z-score is -0.159 in experiment [1]; 1.53 (inactive) in experiment [2]; -0.562 (inactive) in [3]; 0.0083 (inactive) in experiment [5]; 1.59 (inactive) in experiment [6]; 0.128 (inactive) in experiment [7]. Further, the z-score in experiment [8] is -0.0515 (inactive); in [9], -1.11; in experiment [12], -2.01; in [13], -0.661 (inactive); in [14], 0.327 (inactive); in experiment [15], -0.0853 (inactive). For the same compound, the composite z-score in [4] was -0.294 (inactive); in experiment [10], -0.162; in experiment [11], 0.19 (inactive); in the experiment with XIP peptide (Xip251-270), 0.311.
Regarding `COc1ccc(C(O)C2C=CC3C(=O)N(c4ccccc4)C(=O)C3N2Nc2ccccc2F)cc1` (stereo not drawn), the z-score in [1] was -0.229; in experiment [2], -0.359 (inactive); in experiment [3], -0.0646 (inactive); in experiment [5], 0.987 (inactive); in [6], -0.687 (inactive); in experiment [7], -0.548 (inactive). For the same compound, the z-score was -0.869 (inactive) in experiment [8]; 0.435 in experiment [9]; 0.571 in experiment [12]; -3.05 (inactive) in experiment [13]; -0.296 (inactive) in [14]; -0.741 (inactive) in experiment [15]. For the same compound, the composite z-score is -0.0377 (inactive) in experiment [4], 0.483 in [10], 1.11 (inactive) in [11] and 0.857 with XIP peptide (Xip251-270).
`COc1cc(CO)cc(I)c1O[C@H]1C=C(C(=O)NCCO)C[C@@H](NCC2CCCCC2)[C@@H]1O`: the z-score in experiment [1] is 0.361; in experiment [2] it was -0.964 (inactive); in [3] it was -0.221 (inactive); in experiment [5] it was -0.107 (inactive); in experiment [6], -0.489 (inactive); in [7], 1.45 (inactive). The z-score in [8] is 0.866 (inactive); in [9], 0.428; in [12], -0.68; in [13], -3.57 (inactive); in [14] it was -1.23 (inactive); in experiment [15], -0.873 (inactive). Also, the composite z-score in experiment [4] was -0.257 (inactive); in [10] it was 0.0831; in experiment [11] it was 0.0593 (inactive); in the experiment with XIP peptide (Xip251-270), 0.465.
Turning to `Cc1ccc(S[C@]2(C(=O)NCC(C)C)CC(=O)N(C3Cc4ccccc4C3)[C@@H]2c2ccc(CO)cc2I)cc1`, the z-score in experiment [1] is 0.0073; in experiment [2], -1.51 (inactive); in experiment [3], -2.16 (inactive); in [5], 0.503 (inactive); in [6], 0.207 (inactive); in [7], -0.0452 (inactive). Besides, the z-score in [8] was -0.138 (inactive); in experiment [9], -2.55; in [12], -0.233; in [13], -2.9 (inactive); in experiment [14] it was 0.495 (inactive); in [15] it was 0.307 (inactive). Also, the composite z-score in [4] is -0.0634 (inactive); in experiment [10] it was -0.214; in experiment [11], -0.238 (inactive); in the experiment on XIP peptide (Xip251-270), -0.658.
As for `O=C(CS)NCCCCCNC(=O)[C@@H]1C[C@@H]2C(=O)N[C@@H](Cc3ccccc3)C(=O)N2[C@@H]1c1cccc(OCCO)c1`, the z-score in experiment [1] was -0.528; in experiment [2] it was 0.0575 (inactive); in [3], -0.513 (inactive); in experiment [5], 0.0067 (inactive); in experiment [6], 0.647 (inactive); in experiment [7] it was 0.403 (inactive). The z-score was 0.801 (inactive) in [8]; -0.0412 in [9]; -0.0054 in [12]; -2.89 (inactive) in experiment [13]; 0.341 (inactive) in [14]; 0.581 (inactive) in experiment [15]. Besides, the composite z-score is -0.148 (inactive) in experiment [4], -0.0911 in [10], 0.74 (inactive) in experiment [11] and 0.77 in the experiment on XIP peptide (Xip251-270).
As for `CC(C)=CCCC(C)=CC(O)C1C=CC2C(=O)N(c3ccccc3)C(=O)C2N1Nc1ccccc1F` (stereo not drawn), the z-score in experiment [1] was 0.856; in experiment [2], -1.18 (inactive); in [3], 0.47 (inactive); in [5] it was 0.505 (inactive); in experiment [6], -0.54 (inactive); in [7], 0.131 (inactive). The z-score in experiment [8] is 0.739 (inactive); in [9], 1.22; in [12] it was 0.203; in experiment [13], -3.38 (inactive); in experiment [14], 0.0156 (inactive); in experiment [15], 0.0908 (inactive). In addition, the composite z-score is -0.323 (inactive) in experiment [4], -0.21 in experiment [10], 0.0917 (inactive) in experiment [11] and 0.546 in the experiment with XIP peptide (Xip251-270).
Take `C=CCN1C(=O)[C@]2(O[C@H](CCO)[C@@H]([Si](C)(C)c3ccc(OC)cc3)[C@@H]2C)c2cc(N3C(=O)COc4ccccc43)ccc21`: the z-score in experiment [1] is -5.79; in [2], 0.346 (inactive); in [3], -8.88 (active); in experiment [5] it was -0.34 (inactive); in experiment [6], 2.96 (inactive); in experiment [7], 1.55 (inactive). In addition, the z-score in experiment [8] was 0.68 (inactive); in [9], -6.28; in experiment [12] it was -2.85; in [13], -3.34 (inactive); in experiment [14] it was -1.42 (inactive); in experiment [15], -1.34 (inactive). Moreover, the composite z-score was 0.828 (inactive) in experiment [4], 0.0356 in experiment [10], 0.879 (inactive) in experiment [11] and 0.677 in the experiment on XIP peptide (Xip251-270).
On to `O=C(N1CCOCC1)[C@@]1(CCS(=O)(=O)c2ccccc2)N=C(c2ccc(OCCCO)cc2)O[C@H]1c1ccccc1`, for which the z-score in experiment [1] was -0.285; in [2], 1.24 (inactive); in experiment [3], -0.986 (inactive); in experiment [5], 1.02 (inactive); in experiment [6], 0.0235 (inactive); in experiment [7], 0.0835 (inactive). For the same compound, the z-score is 0.0231 (inactive) in experiment [8]; -1.09 in experiment [9]; -1.39 in experiment [12]; -5.53 (inactive) in experiment [13]; 0.0192 (inactive) in experiment [14]; 0.249 (inactive) in [15]. In addition, the composite z-score is 0.225 (inactive) in [4], 0.3 in experiment [10], 1.79 (inactive) in [11] and 0.747 with XIP peptide (Xip251-270).
